Shown are actives, neighbours in structure and some others; about 5% of the full set was active somewhere.
AI-2 QS mod = modulators of Vibrio harveyi AI-2 quorum sensing system; Vibrio harveyi JMH597 AI-2 luminescence/OD600 ratio, 9 h; hits give low values; strain lacks LuxN and CqsS sensors; 0 = neutral-control median; activity change, % at 7.5 µM; 0.4% of 300,000 active; AID 2094; in the data active = activity change below about -75%, passing the limit was not always enough; inconclusive = no clear call, values can overlap the other calls;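 also: luminescence divided by OD600 gain over 9 h not by final OD600 alone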
CHT block = human CHT choline transport inhibition | CHT-expressing cells, membrane potential dye, choline response; hits give low values | B-score at 10 µM | 0.86% of 310,000 active;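 active = B-score over 3 SD under the library average, and starting fluorescence ratio not unusually high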;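 also: choline stimulus applied at its EC90 after an EC20 pre-addition; B-score computed on integrated fluorescence ratio after choline addition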
PREPL inhibitor = inhibits the human prolyl oligopeptidase-like enzyme. Q4J6C6. recombinant PREPL, fluorescence polarization activity-based probe. inhibition, % at 5.96 µM. 0.68% of 320,000 active. AID 2751; in the data active = inhibition above about 43%;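 also: 0% = enzyme with DMSO and 100% = wells lacking enzyme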
CHT PAM = allosteric activators of human choline transporter CHT; Q9GZV3; CHT-expressing cells, membrane potential dye, choline EC20; hits give high values; LV-AA mutant CHT in HEK293 cells; B-score at 10 µM; 0.49% of 310,000 active; AID 488977;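 active = initial fluorescence not abnormally high and integrated response B-score, plate-corrected, over 3 SD above library mean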
ALR H2O2 inh = blocks human ALR sulfhydryl oxidase activity | 3.8% of 290,000 active | P55789 | purified ALR, DTT oxidation, H2O2 HRP-luminol luminescence | inhibition, % (test concentration not listed);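 active = mean replicate inhibition above about 79%, with every replicate also reaching it, limit read from the data; inconclusive = only one of the two criteria met; inactive = mean below limit and not every replicate reaching it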
Target sequence (P55789 whole entry, looked up): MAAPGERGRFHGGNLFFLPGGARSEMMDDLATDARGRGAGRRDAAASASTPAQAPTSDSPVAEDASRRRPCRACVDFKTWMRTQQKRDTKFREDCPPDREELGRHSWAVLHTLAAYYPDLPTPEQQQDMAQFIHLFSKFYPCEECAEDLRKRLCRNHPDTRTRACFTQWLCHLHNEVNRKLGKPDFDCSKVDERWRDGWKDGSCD
An asterisk follows results filed as active; i = inactive; u = inconclusive; x = no result given.

SMILES	AI-2 QS mod	CHT block	PREPL inhibitor	CHT PAM	ALR H2O2 inh
CCOc1cc(Br)c(C(C)NC(=O)c2cccnc2)cc1OCC (centres undefined)	16.8	i	15.5	i	0.0
CCOC(=O)c1cn(CC)c2cc(N3CCSCC3)c(F)cc2c1=O	21.9	i	8.1	i	98.8*
CC1Cc2ccccc2N1C(=O)Cn1cnc2c1c(=O)n(C)c(=O)n2C (centres undefined)	8.9	i	-9.6	i	-2.2
O=C(Oc1ccc(/C=N/Nc2ccccc2)cc1)c1ccccc1	27.8	i	-3.1	i	3.6
Cc1nn(C2CCS(=O)(=O)C2)c(C)c1CN(C)C(=O)c1ccc(Cl)cc1 (centres undefined)	x	x	19.3	x	x
O=C(COC(=O)CC1CC2CCC1C2)NCc1ccc(F)cc1 (centres undefined)	x	x	-0.4	x	-1.2
COc1cccc(N2CCN(S(=O)(=O)c3cccc4cccnc34)CC2)c1	22.4	i	9.3	i	94.5*
COc1ccccc1COC(=O)c1ccc(S(=O)(=O)N2CCOCC2)cc1	x	x	9.5	x	1.2
CC1CN(S(=O)(=O)c2cc(C(=O)N3CCCCC3C)ccc2Cl)CC(C)O1 (centres undefined)	x	x	13.8	x	-8.4
CSc1ccccc1NC(=O)CN(C)CC(=O)Nc1ccccc1F	30.1	i	-47.7	i	-18.8
Cc1ccc(NC(=O)CSc2nnc(CNC(=O)c3c(F)cccc3Cl)o2)cc1	28.5	i	2.3	i	98.4*
CCn1c(/C=C/c2ccc(O)c(O)c2)nc2ccccc2c1=O	15.2	i	x	i	99.6*
CCCNC(=O)c1ccc(N2CCC3(CC2)CC(c2ccccc2)=NO3)c(NC(=O)c2ccco2)c1	33.9	i	8.4	i	x
O=C(Cn1cnc2c(OCc3ccccc3)ncnc21)N[C@H](CO)Cc1cc2ccccc2[nH]1	x	x	6.1	x	x
O=C(CSc1ncnc2ccccc12)NCc1ccc2c(c1)OCO2	-2.2	i	-4.8	i	25.1
O=C(COC(=O)c1ccc(OC(F)F)cc1)NCCCN1CCCC1=O	10.0	i	14.7	i	-2.4
NC(=O)c1cc(Cl)ccc1OCC(=O)NC1CC1	x	x	14.2	x	25.6
COc1ccc(NC2CCCN(C(=O)COc3ccc(Cl)cc3C)C2)cc1OC (centres undefined)	6.6	i	32.5	i	96.1*
COC(=O)C(C(=O)OC)C(CC(=O)c1ccc(C)cc1)c1cc(OC)c(OC)c(OC)c1 (centres undefined)	0.8	i	7.5	i	97.4*
Cc1cnc(NC(=O)Cc2ccc(S(=O)(=O)N3CCOCC3)s2)s1	x	x	5.5	x	92.2*
Cc1ccc(N2CCN(S(=O)(=O)c3cccs3)CC2C)cc1 (centres undefined)	-13.9	i	-15.6	i	99.4*
Cc1oc(-c2ccc(Cl)cc2)nc1CN1CCCC(C(=O)NCCCN2CCOCC2)C1 (centres undefined)	13.0	i	23.6	i	-0.7
CN(CC(=O)OCC(=O)NC1CCCC1)S(=O)(=O)c1ccc(Cl)cc1	x	x	20.2	x	x
Cc1cc(NS(=O)(=O)c2ccc(NC(=O)CCCOc3ccccc3C)cc2)nc(C)n1	11.2	i	-6.7	i	98.8*
O=C(COc1ccccc1Br)c1ccc2c(c1)OCO2	3.3	i	12.1	i	-0.7
SMILES	AI-2 QS mod	CHT block	PREPL inhibitor	CHT PAM	ALR H2O2 inh
COc1cc(/C=C2\CCC/C(=C\c3ccc(O)c(OC)c3)C2=O)ccc1O	-8.9	i	10.8	i	x
CCN1CCN(CCCNC(=O)CCC(=O)N2CC(C)Oc3ccc(C)cc32)CC1 (centres undefined)	-1.1	i	21.0	i	-11.9
CCc1ccc(N2C(=O)CN(Cc3sccc3C)C2=S)cc1	-0.6	i	0.3	i	-0.6
COc1cc(OC)c2ccc(=O)oc2c1C(CCN1CCCC1)c1ccc(N(C)C)cc1 (centres undefined)	-6.0	i	11.5	i	98.3*
O=C(c1ccc(C(F)(F)F)cc1)C1CCCN(Cc2cccn2-c2ncccn2)C1 (centres undefined)	0.0	i	20.7	i	-7.0
O=C(NN1C(=O)/C(=C/c2ccc(O)cc2)SC1=S)c1ccccc1O	85.3	i	-34.1	i	99.4*
CCOc1ccc(NC(=O)CSc2nnc(-c3ccccc3)n2N)cc1	7.9	i	-3.2	i	-2.8
CC(NC(=O)c1ccco1)C(c1cccs1)N1CCN(c2ccc(F)cc2)CC1 (centres undefined)	4.9	i	-19.3	i	99.1*
C=CCSc1nnc(-c2ccccc2N=Cc2c(C)[nH]n(-c3ccccc3)c2=O)c(=O)[nH]1	47.4	i	2.4	i	97.3*
Fc1ccc2[nH]c3c(Cl)ncnc3c2c1	18.8	i	0.5	i	95.4*
Cc1ccc(-c2ccnc(=S)[nH]2)cc1	14.2	i	9.9	i	99.6*
COc1ccccc1/C=C/C(=O)OC(C)CN1CCCCC1 (centres undefined)	-0.2	i	11.7	i	2.3
COc1cc(Cl)ccc1OCc1cc(C(=O)N(C)Cc2cccc3cnccc23)no1	25.9	i	-17.3	i	-5.7
Cc1cccc(-n2cc3c(=O)n(C)c(=O)n(C)c3c2)c1	23.8	i	-34.6	i	7.5
CC1(C(=O)OCC(=O)Nc2ccc(S(=O)(=O)N3CCOCC3)cc2)CC1(Cl)Cl (centres undefined)	x	x	7.2	x	-10.5
CC(C)(C)C(=O)Nc1sc(-c2ccccc2)cc1C(=O)O	13.4	i	2.2	i	44.3
Cc1nccn1CCCN1C(=O)CNC1=S	13.6	i	11.2	i	1.9
CCCc1cc(=O)[nH]c(SCC(=O)Nc2ccc3c(c2)CCC3)n1	21.8	i	-2.8	i	-2.4
C=CCNc1nc(C(=O)OCC(=O)Nc2ccc(S(N)(=O)=O)cc2)cs1	3.0	i	10.5	i	98.3*
COc1cccc(N2CCN(CC(=O)NCc3cccs3)CC2)c1	19.6	i	8.4	i	98.6*
O=C(NC1CCSc2ccccc21)c1cccc(S(=O)(=O)N2CCOCC2)c1 (centres undefined)	4.1	i	-5.6	i	-2.3
COc1cc(/C=C2\SC(=S)N(NC(C)=O)C2=O)ccc1OC(=O)c1ccco1	x	x	-18.7	x	97.7*
CCN1CCN(c2cc(C)c3cc(NC(=O)c4ccc(OC)c(OC)c4)ccc3n2)CC1	33.6	i	19.0	i	x
O=C(NCCCN1CCCC1=O)c1ccc(NS(=O)(=O)c2ccc(F)cc2)cc1	x	x	5.6	x	-13.5
O=C(Nc1nccs1)c1ccc(COc2ccccc2Cl)o1	-13.5	i	-9.7	i	1.7
SMILES	AI-2 QS mod	CHT block	PREPL inhibitor	CHT PAM	ALR H2O2 inh
Cc1cc2[nH]c(=S)[nH]c2cc1C	17.6	i	8.5	i	98.8*
O=C(O)c1cccc(COc2ccc3c(c2)CCC3)c1	7.9	i	-3.5	i	90.7*
CN1CCN(S(=O)(=O)c2ccc(N)cc2)CC1	28.8	i	4.3	i	96.1*
O=C(Cc1ccccc1F)Nc1cc(S(=O)(=O)N2CCOCC2)ccc1N1CCCC1	x	x	24.3	x	3.6
CCCN(Cc1ccc(N(CC)CC)cc1)CC1CC1	12.7	i	4.7	i	98.4*
Cc1ccnc(SCCn2c(N3CCN(Cc4ccccc4)CC3)nc3c2c(=O)[nH]c(=O)n3C)n1	10.8	i	42.3	i	x

Screens as filed in PubChem BioAssay.
